# Target: Fibroblast growth factor 10 (Homo sapiens) (UniProt O15520)
# Test: FGF10 binders on small-molecule microarrays, primary screen, biochemical, small-molecule microarray, 635 nm fluorescence (AID 1102)
# Details: FGF10 binding, fluorescence 635 nm, higher = more signal
# Chain of Fibroblast growth factor 10 (Homo sapiens) (O15520 whole entry, looked up): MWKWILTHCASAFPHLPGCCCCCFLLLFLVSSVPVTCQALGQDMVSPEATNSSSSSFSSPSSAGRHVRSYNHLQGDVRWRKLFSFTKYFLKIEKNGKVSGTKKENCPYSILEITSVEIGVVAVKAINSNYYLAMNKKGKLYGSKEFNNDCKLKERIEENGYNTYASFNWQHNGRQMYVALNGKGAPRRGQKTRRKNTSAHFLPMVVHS
row,Compound,composite z-score
1,COc1ccc(OC[C@@H](CO)OC)cc1,0.428
2,COc1ccc(OC[C@H]2CN3[C@@H](CC[C@@H](C)[C@@H]3c3ccc(Br)cc3)C(=O)O2)cc1,0.0848
3,Cc1ccc(S(=O)(=O)N[C@@H]2COC(=O)CC=C[C@@H](C)[C@H](NS(=O)(=O)c3ccc(C)cc3)COC(=O)[C@H](C)NC(=O)CC=C[C@H]2C)cc1,-0.0861
4,CC(C)CON=C1C[C@@H](O)[C@@H](O)[C@@H]2[C@@H]3C(=O)N(C(C)(C)C)C(=O)[C@@H]3CC[C@@H]12,0.156
5,CCOC(=O)CCN1C(=O)[C@H]2[C@H]3[C@H](O)[C@H](O)CC(=O)[C@@H]3CC[C@H]2C1=O,1.1
6,CCOC(=O)[C@H](CC(C)C)NC(=O)CCC1CC(OC(=O)NCc2ccc3c(c2)OCO3)CC2(CCCC(COC(=O)NCCC(C)C)O2)O1 (stereo partly specified),0.136

# Tested on: glycogen synthase kinase-3 (GSK3A per assay name; protocol says GSK3B)
# Test: GSK3 binders on small-molecule microarrays, primary screen, biochemical, small-molecule microarray, 635 nm fluorescence, GSK3A (AID 1103); further: the record names both GSK3A and GSK3B
# Details: small-molecule microarray binding, fluorescence 635 nm; higher = more signal
row,Compound,composite z-score
1,O=C1C[C@@H](O)[C@@H](O)[C@@H]2[C@@H]3C(=O)N(c4ccc(F)cc4F)C(=O)[C@@H]3CC[C@H]12,0.662
2,Cc1cc(C)c(-c2cc([C@H](C)ON=C[C@@H](C)[C@H](OCc3ccccc3)C(C)C)on2)c(C)c1,-1.17
3,CCN1C(=O)[C@H]2[C@H]3[C@H](O)[C@H](O)CC(=NOCC=C(C)CCC=C(C)C)[C@@H]3CC[C@H]2C1=O,0.938
4,CC(CCC(=O)OC[C@H]1O[C@H](C#Cc2ccccc2)C=C[C@@H]1Oc1ccc(C)cc1)=NOC[C@@H](C)[C@H](OCc1ccccc1)C(C)C,-1.3
5,CCOC(=O)CCN1C(=O)[C@H]2[C@H]3[C@H](O)[C@H](O)CC(=NO[C@@H]4O[C@H](CO)[C@@H](O)[C@H](O)[C@H]4O)[C@H]3CC[C@H]2C1=O,0.822
6,CC1(C)O[C@H]2OC([C@H](O)CON3C(=O)c4ccccc4C3=O)[C@H](O)[C@H]2O1 (stereo partly specified),0.0618
7,CC(CCN1CCc2nc(-c3ccccc3)c(-c3ccccc3)cc2C1)=NO[C@H](C)c1cn([C@H](CO)Cc2ccccc2)nn1,-0.135
8,CON=C(C)CCN1CCCc2nc(C)c(C)cc21,0.897
9,CC(=O)OC[C@H]1O[C@@H](ON=C(C)CCC(=O)OC[C@H]2O[C@H](C#Cc3ccccc3)C=C[C@@H]2Oc2ccc(C)cc2)[C@H](OC(C)=O)[C@@H](OC(C)=O)[C@@H]1OC(C)=O,1.11
10,CCN1C(=O)[C@H]2[C@H]3[C@H](O)[C@H](O)CC(=NO[C@H](C)c4cn([C@H](CO)Cc5ccccc5)nn4)[C@@H]3CC[C@H]2C1=O,0.978
11,CC(=O)OC[C@H]1O[C@@H](ON=C(C)C)[C@H](OC(C)=O)[C@@H](OC(C)=O)[C@@H]1OC(C)=O,-1.28
12,CC(C)CON=C1C[C@@H](O)[C@@H](O)[C@@H]2[C@@H]3C(=O)N(c4ccc(F)cc4F)C(=O)[C@@H]3CC[C@@H]12,0.598
13,C=C(C)C(=O)OC[C@H]1CN2[C@@H](CC[C@@H](C)[C@@H]2c2ccc(Br)cc2)C(=O)O1,0.179
14,CC(CCN1CCCc2nc(C)c(C)cc21)=NOC[C@@H](O)COCc1ccco1,1.22
15,O=C1C=C[C@@H](O)[C@@H]2[C@@H]3C(=O)N(Cc4ccc5c(c4)OCO5)C(=O)[C@@H]3CC[C@@H]12,0.719
16,CC(C)(C)N1C(=O)[C@H]2[C@H]3[C@H](O)[C@H](O)CC(=NOC[C@@H](O)COCc4ccco4)[C@@H]3CC[C@H]2C1=O,-0.332
17,C=CC[C@@H]1C=CC(ON=C(C)C)[C@@H](CO)O1 (stereo partly specified),-0.689
18,CCC1=NOC(CCC2CC(OC(=O)NCc3cccc4c3OCO4)CC3(CCCC(COC(=O)NCCc4ccc(Cl)cc4)O3)O2)C1 (stereo unspecified),0.173
19,C#CCCCON=C1C[C@@H](O)[C@@H](O)[C@@H]2[C@@H]3C(=O)N(C4CCCCC4)C(=O)[C@@H]3CC[C@@H]12,-0.0432
20,CC(=O)OC[C@H]1O[C@H](CC=NOC[C@@H](O)COCc2ccco2)C=C[C@@H]1OC(C)=O,1.24
21,CC(C)=NOC(C)CN1CCCc2nc(C)c(C)cc21 (stereo unspecified),1.1
22,CCOC(=O)[C@H](Cc1ccccc1)NC(=O)CCC1CC(OC(=O)NCc2cccc3ccccc23)CC2(CCCC(COC(=O)NCC3CCCCC3)O2)O1 (stereo partly specified),0.805
23,O=C1C[C@H](c2ccccc2)[C@H](c2ccc(Br)cc2)O1,-0.826
24,COC(=O)[C@H](C)NC(=O)CCC1CC(OC(=O)NCCc2ccc(F)cc2)CC2(CCCC(COC(=O)NCC3CCCCC3)O2)O1 (stereo partly specified),1.23
25,CN1CCc2nc(-c3ccccc3)c(-c3ccccc3)cc2C1,0.256

# Source: PubChem BioAssay
